According to PubChem BioAssay (Tox21):
Records with an inconclusive call do not appear. Where a call stands in place of a potency, no number is given. Active and inactive are the calls of the source. Unless noted, calls follow the shape of the full dose curve.

Assays:
[1] = Nuclear factor erythroid 2-related factor 2/antioxidant responsive element (Nrf2/ARE) small molecule agonists: qHTS cell viability counter screen in human keratinocytes (AID 1919968; active = well fitted curve in the direction sought with a large enough effect in the repeat runs; an effect the other way counts as inactive or inconclusive; also: nearly all actives have a fitted effect of over 55% in size; also: potency is read from the fitted curve at half-maximal effect)
Method in brief: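 HaCaT ARE reporter line, 1,500 cells/well; 5 h settle, 37 C/5% CO2; cpd in DMSO pinned; 23 h exposure; CellTiter-Fluor, 1 h; fluorescence.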

[2] = Nuclear factor erythroid 2-related factor 2/antioxidant responsive element (Nrf2/ARE) small molecule agonists: luciferase reporter gene qHTS assay in human keratinocytes (AID 1919969); also: nearly all actives have a fitted effect of over 35% in size; also: potency is read from the fitted curve at half-maximal effect
[3] = target: Gonadotropin-releasing hormone receptor (Homo sapiens) (UniProt P30968); experiment: Human gonadotropin-releasing hormone receptor (GnRHR) small molecule agonists, calcium flux assay in GnRHR-HEK293 cells (AID 1920063); also: nearly all actives have a fitted effect of over 35% in size
Chain of Gonadotropin-releasing hormone receptor (Homo sapiens) (P30968 whole entry, looked up): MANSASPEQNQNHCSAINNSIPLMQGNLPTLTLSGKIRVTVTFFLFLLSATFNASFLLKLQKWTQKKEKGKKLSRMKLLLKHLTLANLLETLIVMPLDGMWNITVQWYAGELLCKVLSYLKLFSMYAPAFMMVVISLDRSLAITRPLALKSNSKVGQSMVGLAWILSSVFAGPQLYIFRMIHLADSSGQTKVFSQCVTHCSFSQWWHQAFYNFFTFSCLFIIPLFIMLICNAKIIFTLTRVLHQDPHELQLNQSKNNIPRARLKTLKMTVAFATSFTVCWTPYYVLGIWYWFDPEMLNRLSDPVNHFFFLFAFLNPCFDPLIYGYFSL
Method in brief: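 GnRHR-HEK293, 1500 cells/well, 18 h 37 C/5% CO2; Ca dye 1 h 37 C; cpd pinned (DMSO), agonist mode; kinetic FL 480/540, 3 min, 1 s reads; 15 conc, n=3.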

[4] = target: KiSS-1 receptor (Homo sapiens) (UniProt Q969F8); experiment: Human kisspeptin (KISS1R) small molecule agonists, calcium flux assay in KISS1R-HEK293 cells (AID 1920064; active = well fitted curve in the direction sought with a large enough effect in the repeat runs; an effect the other way counts as inactive or inconclusive)
Chain of KiSS-1 receptor (Homo sapiens) (Q969F8 whole entry, looked up): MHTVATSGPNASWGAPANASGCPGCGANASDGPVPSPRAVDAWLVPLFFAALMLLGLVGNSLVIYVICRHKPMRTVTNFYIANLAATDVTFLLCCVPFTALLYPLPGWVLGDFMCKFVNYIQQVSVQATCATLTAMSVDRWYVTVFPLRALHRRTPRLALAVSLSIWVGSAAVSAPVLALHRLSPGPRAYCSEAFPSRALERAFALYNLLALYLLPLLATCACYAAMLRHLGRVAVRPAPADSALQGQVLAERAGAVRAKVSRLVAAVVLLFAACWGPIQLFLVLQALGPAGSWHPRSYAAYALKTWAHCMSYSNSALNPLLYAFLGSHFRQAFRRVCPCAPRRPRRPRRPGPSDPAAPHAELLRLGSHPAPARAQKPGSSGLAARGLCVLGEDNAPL
Method in brief: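 Stable human KISS1R HEK293 line; 18 h plating, 37 C/5% CO2; calcium dye 1 h 37 C; compound pin transfer; kinetic fluorescence Ex/Em 480/540, 3 min.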

[5] = G protein-coupled receptor (GPCR) small molecule agonists, calcium flux assay: HEK293 wild type cell line counter screen (AID 1920065)
Method in brief: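 Kinetic fluorescence at Ex/Em 480/540, recorded every second over 3 min, served as the read-out after compound addition. Each compound was tested at 15 concentrations in triplicate on cells pre-loaded with calcium dye for 1 h.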

[6] = p53 small molecule agonists, cell-based qHTS assay with human liver microsomes (AID 1963577);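 also: p53 response element beta-lactamase reporter cells with liver microsomes plus NADPH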
Method in brief: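 p53RE-bla cells; 5 h settle, 37 C/5% CO2; cpd + HLM 0.5 mg/mL + NADPH 0.5 mg/mL (final); 16 h 37 C; LiveBLAzer 2 h RT dark; fluorescence readout.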

[7] = p53 small molecule agonists, cell-based qHTS assay with rat liver microsomes (AID 1963578)
Method in brief: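 Rat liver microsome activation: microsomes 0.5 mg/mL, NADPH 0.5 mg/mL final; p53RE-bla cells, 16 h 37 C; LiveBLAzer readout, 2 h RT dark.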

[8] = p53 small molecule agonists, cell-based qHTS assay with human liver microsomes: qHTS cell viability counter screen (AID 1963579); also: nearly all actives have a fitted effect of over 45% in size
Method in brief: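 Luminescent CellTiter-Glo read-out, 30 min at room temperature, gauged cytotoxicity in p53RE-bla cells exposed 16 h at 37 C to DMSO-dissolved compounds with metabolic activation by human liver microsomes and NADPH, each 0.5 mg/mL final.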

[9] = p53 small molecule agonists, cell-based qHTS assay with rat liver microsomes: qHTS cell viability counter screen (AID 1963580); also: nearly all actives have a fitted effect of over 45% in size
Method in brief: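 In HCT-116 cells carrying a p53 response element-bla reporter, compounds were metabolically activated in situ by rat liver microsomes with NADPH over 16 h. Cell ATP content then served as the cytotoxicity measure.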

[10] = p53 small molecule agonists, cell-based qHTS assay: qHTS cell viability counter screen (AID 1963581); also: nearly all actives have a fitted effect of over 45% in size; also: potency is read from the fitted curve at half-maximal effect
Method in brief: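 HCT-116 p53RE-bla cells, 4,000/well, plated 5 h before compound pin transfer; 16 h at 37 C; bla substrate 2 h RT; then CellTiter-Glo, 30 min RT, luminescence.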

[11] = target: 5-hydroxytryptamine receptor 2A (Homo sapiens) (UniProt P28223); experiment: 5-hydroxytryptamine receptor 2A (HTR2A) small molecule antagonists, cell-based qHTS assay (AID 1963586); also: nearly all actives have a fitted effect of over 45% in size
Chain of 5-hydroxytryptamine receptor 2A (Homo sapiens) (P28223 whole entry, looked up): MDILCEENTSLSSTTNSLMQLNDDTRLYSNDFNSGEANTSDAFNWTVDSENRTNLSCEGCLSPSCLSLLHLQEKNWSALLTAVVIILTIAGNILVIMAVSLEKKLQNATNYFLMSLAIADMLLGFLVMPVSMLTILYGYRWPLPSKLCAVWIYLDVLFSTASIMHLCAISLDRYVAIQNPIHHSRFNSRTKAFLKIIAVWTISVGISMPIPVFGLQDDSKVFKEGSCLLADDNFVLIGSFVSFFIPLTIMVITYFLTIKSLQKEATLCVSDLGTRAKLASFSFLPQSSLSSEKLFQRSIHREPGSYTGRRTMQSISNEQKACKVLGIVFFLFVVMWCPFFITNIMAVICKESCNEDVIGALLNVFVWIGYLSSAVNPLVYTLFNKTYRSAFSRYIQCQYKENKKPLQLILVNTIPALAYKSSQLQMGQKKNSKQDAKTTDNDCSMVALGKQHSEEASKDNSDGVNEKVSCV
Method in brief: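 Antagonist-mode intracellular calcium assay: DOI (4 nM) added after 5 min compound pre-incubation at room temperature to dye-loaded HTR2A-CHO cells. Fluorescence followed for 3 min, sampled every second.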

[12] = target: 5-hydroxytryptamine receptor 2A (Homo sapiens) (UniProt P28223); experiment: 5-hydroxytryptamine receptor 2A (HTR2A) small molecule agonists, cell-based qHTS assay (AID 1963587); also: nearly all actives have a fitted effect of over 30% in size
Method in brief: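 HTR2A-CHO cells, plated 18 h at 37 C/5% CO2, dye-loaded 1 h at 37 C; compounds in DMSO added by pin tool (agonist mode). Intracellular calcium flux read as kinetic fluorescence on FDSS over 2 min at 1 s intervals.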

[13] = target: Muscarinic acetylcholine receptor M1 (Homo sapiens) (UniProt P11229); experiment: Cholinergic receptor muscarinic 1 (CHRM1) small molecule antagonists, cell-based qHTS assay (AID 1963588); also: nearly all actives have a fitted effect of over 40% in size
Chain of Muscarinic acetylcholine receptor M1 (Homo sapiens) (P11229 whole entry, looked up): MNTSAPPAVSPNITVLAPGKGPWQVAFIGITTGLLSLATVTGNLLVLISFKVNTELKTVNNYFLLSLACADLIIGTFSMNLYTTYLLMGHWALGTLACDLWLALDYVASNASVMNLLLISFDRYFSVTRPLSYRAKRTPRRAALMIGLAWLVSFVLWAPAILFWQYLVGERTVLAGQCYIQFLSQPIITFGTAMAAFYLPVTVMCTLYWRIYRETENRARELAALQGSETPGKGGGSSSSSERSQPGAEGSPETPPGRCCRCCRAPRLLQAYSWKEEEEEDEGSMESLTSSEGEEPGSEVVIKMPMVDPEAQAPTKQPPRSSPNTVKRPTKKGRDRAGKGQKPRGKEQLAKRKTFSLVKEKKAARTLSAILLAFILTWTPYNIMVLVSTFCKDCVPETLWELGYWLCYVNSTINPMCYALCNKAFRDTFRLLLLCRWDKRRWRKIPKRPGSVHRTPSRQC
Method in brief: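 CHRM1-CHO calcium-flux assay, antagonist mode. Cells were seeded 18 h, dye-loaded 1 h at 37 C and given compound for 5 min at RT, then acetylcholine was added at 50nM. FDSS fluorescence was read 3 min; 15 concentrations, three runs.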

[14] = target: Muscarinic acetylcholine receptor M1 (Homo sapiens) (UniProt P11229); experiment: Cholinergic receptor muscarinic 1 (CHRM1) small molecule agonists, cell-based qHTS assay (AID 1963589); also: nearly all actives have a fitted effect of over 35% in size
Method in brief: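 Human M1 in stable CHO line; 18 h plating, 1 h dye load 37 C; cpd added (agonist mode); Ca2+ fluorescence kinetic read, 1 s intervals; 15 conc, 3 runs.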

[15] = target: Beta-2 adrenergic receptor (Homo sapiens) (UniProt P07550); experiment: Adrenergic beta2 receptor (ADRB2) small molecule antagonists, cell-based qHTS assay (AID 1963592); also: nearly all actives have a fitted effect of over 50% in size; also: potency is read from the fitted curve at half-maximal effect
Chain of Beta-2 adrenergic receptor (Homo sapiens) (P07550 whole entry, looked up): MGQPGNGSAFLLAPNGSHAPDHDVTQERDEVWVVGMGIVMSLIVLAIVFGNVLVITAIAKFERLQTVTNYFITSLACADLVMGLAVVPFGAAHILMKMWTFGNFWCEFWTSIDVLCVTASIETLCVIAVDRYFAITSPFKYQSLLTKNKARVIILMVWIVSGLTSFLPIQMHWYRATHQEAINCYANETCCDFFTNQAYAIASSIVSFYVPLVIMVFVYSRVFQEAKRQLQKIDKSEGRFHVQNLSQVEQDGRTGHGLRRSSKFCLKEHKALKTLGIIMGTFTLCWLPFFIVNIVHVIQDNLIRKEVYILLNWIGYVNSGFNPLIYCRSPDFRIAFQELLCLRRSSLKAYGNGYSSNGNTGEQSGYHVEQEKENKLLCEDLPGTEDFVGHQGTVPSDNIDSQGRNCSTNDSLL
Method in brief: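 Cells (CHO, stable ADRB2 overexpression) incubated 18-20hr at 37C; compounds added from DMSO; agonist mix (1nM isoproterenol, 100uM IBMX, 25uM Ro-20-1724) added; 0.5hr RT; d2-cAMP and anti-cAMP-cryptate added; 1hr RT; 665/615 nm read.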

[16] = target: D(2) dopamine receptor (Homo sapiens) (UniProt P14416); experiment: Dopamine D2 receptor (DRD2) small molecule agonists, cell-based qHTS assay (AID 1963594); also: nearly all actives have a fitted effect of over 35% in size
Chain of D(2) dopamine receptor (Homo sapiens) (P14416 whole entry, looked up): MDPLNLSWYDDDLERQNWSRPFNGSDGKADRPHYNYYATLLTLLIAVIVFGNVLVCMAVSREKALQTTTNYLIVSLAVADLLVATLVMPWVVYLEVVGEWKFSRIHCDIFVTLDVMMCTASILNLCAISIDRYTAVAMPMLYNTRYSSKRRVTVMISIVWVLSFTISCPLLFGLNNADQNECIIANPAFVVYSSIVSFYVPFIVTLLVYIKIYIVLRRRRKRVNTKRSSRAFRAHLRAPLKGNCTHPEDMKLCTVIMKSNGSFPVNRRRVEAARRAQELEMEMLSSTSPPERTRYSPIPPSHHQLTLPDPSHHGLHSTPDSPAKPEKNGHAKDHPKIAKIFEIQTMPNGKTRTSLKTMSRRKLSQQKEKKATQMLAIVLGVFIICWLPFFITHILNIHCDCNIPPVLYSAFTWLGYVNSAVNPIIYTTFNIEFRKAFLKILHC
Method in brief: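 HEK293 cells stably expressing DRD2 were cultured 24 h at 37 C, then given Ro20-1724 (0.1 mM final) and compounds for 10 min at room temperature. NKH477 (200nM) was then added for 30 min. cAMP was read by HTRF.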

[17] = target: D(2) dopamine receptor (Homo sapiens) (UniProt P14416); experiment: Dopamine D2 receptor (DRD2) small molecule antagonists, cell-based qHTS assay (AID 1963595; active = well fitted inhibition curve with a large enough effect in the signal ratio in the repeat runs, with a control signal flat; the % refers to the signal ratio; also: potency is read from the fitted curve at half-maximal effect)
Method in brief: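 Cells were plated and grown for 24 h at 37 °C. Ro20-1724 (0.1 mM final) went in first, then compound for 10 min. NKH477 (200 nM) with quinpirole (12 nM) followed for 30 min at RT, then HTRF detection reagents for 1 h.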

[18] = cAMP Responsive Elements (CRE) small molecule agonists, cell-based qHTS assay (AID 1963590)
Method in brief: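 HEK 293T CRE-bla, 2,000 cells/well, 18 h preincubation 37 C/5% CO2; cpds (DMSO) pinned, 3 h; LiveBLAzer B/G FRET substrate, 2 h RT.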

[19] = target: Beta-2 adrenergic receptor (Homo sapiens) (UniProt P07550); experiment: Adrenergic beta2 receptor (ADRB2) small molecule agonists, cell-based qHTS assay (AID 1963593);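 also: CHO cells stably overexpressing human ADRB2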
Method in brief: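 CHO cells stably over-expressing ADRB2 were plated overnight at 37C, then dosed with compounds plus a stimulation mix containing 100uM IBMX and 25uM Ro-20-1724 for 0.5hr at room temperature. cAMP was measured by HTRF competition, 1hr.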

[20] = cAMP Responsive Elements (CRE) small molecule antagonists, cell-based qHTS assay (AID 1963591; active = well fitted inhibition curve with a large enough effect in the signal ratio in the repeat runs, not every such curve was filed as active; the % refers to the signal ratio)
Method in brief: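 Beta-lactamase reporter read by FRET substrate (LiveBLAzer B/G) after 2 h at room temperature. CRE-bla HEK293T cells had received compound plus 0.25 uM (final) NKH477 for 3 h at 37 °C.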

Row | SMILES | Potency [1] | Potency [2] | Potency [3] | outcome [4] | outcome [5] | Potency [6] | Potency [7] | Potency [8] | Potency [9] | Potency [10] | Potency [11] | Potency [12] | Potency [13] | Potency [14] | Potency [15] | Potency [16] | Potency [17] | Potency [18] | Potency [19] | Potency [20]
1 | Cc1oc(-c2ccccc2)nc1CCC(=O)c1ccc(CC2SC(=O)NC2=O)cc1 (stereo not drawn) | inactive | inactive | inactive | inactive | inactive | inactive | inactive | inactive | inactive | inactive | inactive | inactive | inactive | inactive | inactive | inactive | inactive | – | – | –
2 | SCCCCCCCCS | inactive | inactive | inactive | inactive | inactive | inactive | inactive | inactive | inactive | inactive | inactive | inactive | inactive | – | inactive | inactive | inactive | inactive | inactive | –
3 | Oc1ccc(Oc2ccccc2)cc1 | inactive | inactive | inactive | inactive | inactive | inactive | inactive | inactive | inactive | inactive | inactive | inactive | inactive | inactive | inactive | inactive | inactive | – | inactive | –
4 | CCCCC(CC)CN1C(=O)C2C3C=CC(C3)C2C1=O (stereo not drawn) | inactive | 54.5 µM (active) | inactive | inactive | inactive | inactive | inactive | inactive | inactive | inactive | inactive | inactive | – | inactive | – | inactive | inactive | – | inactive | –
5 | CCCCCCCCCCCSCC(=O)O | inactive | inactive | inactive | inactive | inactive | inactive | inactive | inactive | inactive | inactive | – | inactive | inactive | inactive | inactive | – | inactive | – | – | –
6 | OC1(c2ccc(Cl)c(C(F)(F)F)c2)CCN(CCCC(c2ccc(F)cc2)c2ccc(F)cc2)CC1 | 6.68 µM (active) | inactive | inactive | inactive | inactive | inactive | inactive | inactive | inactive | 11.2 µM (active) | – | inactive | – | inactive | 26.6 µM (active) | inactive | 0.119 µM (active) | – | – | –
7 | CC(C)C[C@H](NC(=O)OCC1c2ccccc2-c2ccccc21)C(=O)O | inactive | 0.611 µM (active) | inactive | inactive | inactive | inactive | inactive | inactive | inactive | inactive | – | inactive | inactive | inactive | inactive | inactive | inactive | – | inactive | –
8 | CCCCCCCCCOC(=O)c1ccccc1C(=O)OCCCCCCCCC | inactive | inactive | inactive | inactive | inactive | inactive | inactive | inactive | inactive | inactive | inactive | – | inactive | inactive | inactive | inactive | – | inactive | – | inactive
